# According to PubChem BioAssay:
# Activity calls are given as the source filed them. Unless noted, how the calls were made is not given here.
# Columns and labels:
# [1] = A549 cell viability effects, profiling panel, calcein-AM fluorescence, 48 h, basal (AID 1162); details: higher = more signal; further: test concentration not given here
# [2] = adipocyte viability effects, profiling panel, cell-based, 3T3-L1 adipocytes, calcein-AM fluorescence, 48 h, basal (AID 1163); details: 3T3-L1 adipocytes viability, higher = more signal; further: test concentration not given here
# [3] = HepG2 cell viability effects, profiling panel, calcein-AM fluorescence, 48 h, basal (AID 1164); details: higher = more signal; further: test concentration not given here
# [4] = MM1S cell viability effects, profiling panel, calcein-AM fluorescence, 48 h, basal (AID 1165); details: higher = more signal;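 further: viability of MM1S multiple myeloma cells under basal unstimulated conditions; test concentration not given here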
# [5] = basal RPMI8226 viability, no added stimulus, profiling panel, cell-based, calcein-AM fluorescence, 48 h, PK04 Diversity Set (AID 1166); details: RPMI8226 myeloma viability, higher = more signal;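 further: cells grown under basal conditions without added stimulus; test concentration not given here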
# [6] = basal HepG2 mitochondrial membrane potential changes, profiling panel, cell-based, JC-1 fluorescence, 24 h, 100 nL compound (AID 1167); details: higher = more signal; further: test concentration not given here
# [7] = basal 3T3-L1 adipocyte mitochondrial potential changes, profiling panel, cell-based, JC-1 fluorescence, 3T3-L1 adipocytes, 24 h, 100 nL compound (AID 1168); details: JC-1 mitochondrial fluorescence, higher = more signal, called active from +8 up or from −8 down; further: test concentration not given here
# [8] = basal RPMI8226 mitochondrial membrane potential changes, profiling panel, cell-based, JC-1 fluorescence, 24 h, 100 nL compound (AID 1169); details: RPMI8226 myeloma, JC-1 mitochondrial potential fluorescence, higher = more signal; further: test concentration not given here
# [9] = basal MM1S mitochondrial membrane potential changes, profiling panel, cell-based, JC-1 fluorescence, 24 h, 100 nL compound (AID 1170); details: higher = more signal; further: test concentration not given here
# [10] = A549 lung cancer cell viability effects, profiling panel, resazurin fluorescence, 24 h, PK04 Diversity Set (AID 1171); details: higher = more signal, called active from +8 up or from −8 down; further: test concentration not given here
# [11] = HepG2 liver cancer cell viability effects, profiling panel, resazurin fluorescence, 24 h, PK04 Diversity Set (AID 1172); details: higher = more signal; further: test concentration not given here
# [12] = basal S. cerevisiae growth modulation, no modifier, primary screen, OD600, strain BY4716, 24 h, basal condition (AID 1173); details: OD600, 24 h, higher = more signal, called active from +8 up or from −8 down
# [13] = MM1S myeloma cell viability, profiling panel, resazurin fluorescence, basal, 24 h, PK04 Diversity Set (AID 1174); details: higher = more signal, called active from +8 up or from −8 down;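 further: MM1S multiple myeloma cell line; test concentration not given here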
# [14] = molecular target: Dihydroorotate dehydrogenase (quinone), mitochondrial (Plasmodium falciparum (isolate 3D7)) (UniProt Q08210); assay: PfDHODH enzyme inhibitors, primary screen, biochemical, C-terminal His tag, absorbance 600 nm (AID 1175); details: DCIP absorbance 600 nm, higher = more signal, called active from +8 up or from −8 down;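 further: recombinant parasite enzyme with a five histidine tag at its C terminus; test concentration not given here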
# [15] = P. aeruginosa biofilm formation inhibitors, primary screen, strain PAO1, LB-PBS medium, absorbance 600 nm (AID 1176); further: test concentration not given here; details: P. aeruginosa PAO1 growth/biofilm, A600, 12 h; higher = more signal
# [16] = S. cerevisiae RM11-1a growth modifiers, primary screen, strain RM11-1a, OD600, basal, 24 h (AID 1177); details: OD600, 24 h, higher = more signal, called active from +8 up or from −8 down;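 further: cultures grown under basal conditions with no added stressor; test concentration not given here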
# [17] = E. coli acrAB mutant growth effects, primary screen, E. coli filamentation inducers, strain DRC39, OD650, 24 h (AID 1178); details: higher = more signal, called active from +8 up or from −8 down;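 further: growth measured as culture turbidity by optical density at 650 nm; test concentration not given here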
# [18] = E. coli acrAB mutant growth effects, primary screen, E. coli filamentation inducers, strain DRC39, OD650, 48 h (AID 1179);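 further: screen aims at cell division blockers that make cells filament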; details: E. coli DRC39 delta-acrAB growth, higher = more signal, called active from +8 up or from −8 down
# [19] = RPMI8226 myeloma cell viability, profiling panel, resazurin fluorescence, basal, 24 h, PK04 Diversity Set (AID 1180); details: higher = more signal;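 further: RPMI8826 multiple myeloma cell line at 5000 cells per well; test concentration not given here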
# [20] = molecular target: E3 ubiquitin-protein ligase XIAP (Homo sapiens) (UniProt P98170); assay: XIAP binders, primary screen, biophysical, small-molecule microarray, fluorescence 635 nm (AID 1181); details: small-molecule microarray binding, higher = more signal;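 further: score merges 667 nm emission and signal to noise over triplicate slides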
# E3 ubiquitin-protein ligase XIAP (Homo sapiens), sequence (P98170 whole entry, looked up): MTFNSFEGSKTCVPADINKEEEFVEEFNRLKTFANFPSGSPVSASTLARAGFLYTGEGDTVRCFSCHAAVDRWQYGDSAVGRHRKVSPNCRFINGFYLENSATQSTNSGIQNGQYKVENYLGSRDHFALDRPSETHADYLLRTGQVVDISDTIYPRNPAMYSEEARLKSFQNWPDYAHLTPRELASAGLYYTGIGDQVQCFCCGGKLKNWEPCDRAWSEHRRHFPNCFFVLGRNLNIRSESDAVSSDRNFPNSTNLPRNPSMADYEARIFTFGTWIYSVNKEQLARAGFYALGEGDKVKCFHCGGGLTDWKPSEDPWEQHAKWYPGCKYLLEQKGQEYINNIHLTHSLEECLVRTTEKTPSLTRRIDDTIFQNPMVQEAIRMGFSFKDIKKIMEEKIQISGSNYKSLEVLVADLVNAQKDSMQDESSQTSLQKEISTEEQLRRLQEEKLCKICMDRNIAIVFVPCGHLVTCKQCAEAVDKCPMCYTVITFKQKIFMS
# Dihydroorotate dehydrogenase (quinone), mitochondrial (Plasmodium falciparum (isolate 3D7)), sequence (Q08210 whole entry, looked up): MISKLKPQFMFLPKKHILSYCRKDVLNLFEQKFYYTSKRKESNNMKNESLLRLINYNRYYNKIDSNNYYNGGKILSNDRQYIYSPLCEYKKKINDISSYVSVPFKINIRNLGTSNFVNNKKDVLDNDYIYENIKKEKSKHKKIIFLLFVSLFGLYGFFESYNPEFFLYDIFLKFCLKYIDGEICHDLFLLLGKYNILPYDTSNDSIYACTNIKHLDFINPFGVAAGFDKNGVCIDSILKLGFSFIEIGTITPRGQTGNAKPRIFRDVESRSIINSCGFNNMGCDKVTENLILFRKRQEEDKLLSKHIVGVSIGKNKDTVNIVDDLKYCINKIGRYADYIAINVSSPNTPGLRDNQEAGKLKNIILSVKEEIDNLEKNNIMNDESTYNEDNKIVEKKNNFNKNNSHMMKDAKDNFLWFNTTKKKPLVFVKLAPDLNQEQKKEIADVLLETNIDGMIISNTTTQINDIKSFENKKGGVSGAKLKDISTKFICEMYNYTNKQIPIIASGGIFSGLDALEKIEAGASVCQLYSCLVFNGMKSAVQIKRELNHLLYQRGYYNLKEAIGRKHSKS
SMILES,z-score [1],z-score [2],z-score [3],z-score [4],z-score [5],z-score [6],z-score [7],z-score [8],z-score [9],z-score [10],z-score [11],z-score [12],z-score [13],composite z-score [14],z-score [15],z-score [16],z-score [17],z-score [18],z-score [19],composite z-score [20]
COC(=O)[C@@H]1CC[C@H](C)[C@@H](c2ccc(C)cc2)N1C(=O)c1ccc(C=NO[C@@H](C)c2cn([C@H](CO)Cc3ccccc3)nn2)cc1,0.724,-0.412,-0.759,-1.41,-1.92,-0.86,0.0596 (inactive),-0.946,-0.901,-0.392 (inactive),-1.27,-0.476 (inactive),-1.93 (inactive),-1.41 (inactive),0.171 (inactive),1.35 (inactive),0.836 (inactive),0.161 (inactive),-1.16,-0.102
CCOC(=O)[C@H](CC(C)C)NC(=O)CCC1CC(OC(=O)NCc2ccc3c(c2)OCO3)CC2(CCCC(COC(=O)NCC(c3ccccc3)c3ccccc3)O2)O1 (stereo not given in full),-0.338,-0.335,-0.312,-3.41,0.592,-0.106,0.604 (inactive),-0.828,0.0369,0.577 (inactive),0.842,0.724 (inactive),0.56 (inactive),0.125 (inactive),-0.306 (inactive),0.786 (inactive),0.304 (inactive),0.321 (inactive),0.509,-0.17
CO[C@H]1COC(=O)CC=C[C@H](C)COC(=O)[C@@H](C)NC(=O)CC=C[C@@H]1C,-0.752,0.197,-1.46,0.735,-1.5,0.187,-0.546 (inactive),-0.111,-0.609,0.0702 (inactive),-0.251,-0.695 (inactive),1.31 (inactive),-0.412 (inactive),-0.16 (inactive),-0.652 (inactive),0.33 (inactive),-1.21 (inactive),0.961,0.0297
COc1ccc(O[C@@H]2[C@H](O)CO[C@H]2C=Cc2ccccc2)cc1,0.576,0.759,0.898,-0.418,-0.483,0.364,0.0785 (inactive),0.868,-0.121,-1.44 (inactive),-1.03,-4.4 (inactive),-0.0321 (inactive),-1.24 (inactive),0.83 (inactive),-1.85 (inactive),0.988 (inactive),-0.741 (inactive),-0.473,-0.113
CC(=O)OC[C@H]1O[C@H](C#Cc2ccccc2)C=C[C@@H]1OC(C)=O,-0.188,0.0552,-0.136,-3.51,-3.71,-1.65,0.458 (inactive),-1.04,-2.48,-0.713 (inactive),-0.153,-2.26 (inactive),-5.37 (inactive),-0.0765 (inactive),-0.339 (inactive),-0.14 (inactive),0.731 (inactive),0.414 (inactive),-2.61,-0.13
CCOC(=O)[C@H](CC(C)C)NC(=O)CCC1CC(OC(=O)NCCc2ccc(F)cc2)CC2(CCCC(COC(=O)NCCOc3ccccc3)O2)O1 (stereo not given in full),-0.331,0.593,-2.7,-3.46,-3.56,-1.82,1.04 (inactive),-0.462,-0.0103,0.169 (inactive),-0.972,0.0544 (inactive),0.2 (inactive),0.95 (inactive),-0.883 (inactive),0.446 (inactive),-0.183 (inactive),0.168 (inactive),0.161,-0.214
O=C1[C@H]2[C@H]3[C@H](O)[C@H](O)CC(=NOCc4ccccc4)[C@H]3CC[C@H]2C(=O)N1Cc1ccc2c(c1)OCO2,0.446,0.717,-1.25,0.424,-1.69,0.701,-0.802 (inactive),0.0189,0.349,0.392 (inactive),0.616,-0.0033 (inactive),0.13 (inactive),-0.51 (inactive),-0.695 (inactive),0.0065 (inactive),0.698 (inactive),-1.38 (inactive),0.129,-0.0663
CO[C@H]1COC(=O)CCC[C@@H](C)[C@H](OC)COC(=O)[C@@H]2CCCN2C(=O)CC=C[C@@H]1C,-0.395,0.376,0.308,0.149,-0.193,-0.0779,-0.0693 (inactive),-0.0032,-0.87,-0.186 (inactive),-0.145,-0.723 (inactive),0.435 (inactive),-0.44 (inactive),-1.04 (inactive),-1.04 (inactive),-0.367 (inactive),-0.459 (inactive),0.826,-0.135
CCN1C(=O)[C@H]2[C@H]3[C@H](O)[C@H](O)CC(=NOC[C@H]4O[C@H](c5ccccc5)C=C[C@@H]4Oc4ccc(OC)cc4)[C@@H]3CC[C@H]2C1=O,0.964,-0.471,0.644,-1.98,-2.23,-0.627,0.0264 (inactive),-1.24,-0.409,-0.531 (inactive),-0.985,-0.933 (inactive),-0.641 (inactive),-0.953 (inactive),0.241 (inactive),0.635 (inactive),0.602 (inactive),0.923 (inactive),-1.04,0.0617
CCC1=NOC(CCC2CC(OC(=O)NCc3cccc4c3OCO4)CC3(CCCC(COC(=O)NCCc4ccccc4OC)O3)O2)C1 (stereo not given),-1.02,0.405,-2.26,-3.6,-3.84,0.559,-0.197 (inactive),-0.77,-2.17,0.492 (inactive),-0.211,-0.101 (inactive),0.0125 (inactive),-0.104 (inactive),1.43 (inactive),-0.509 (inactive),1.13 (inactive),0.918 (inactive),0.718,-0.294
O=C1CCCC(C2=CCCCC2=O)C1 (stereo not given),-0.965,-0.824,-0.114,0.322,0.652,0.512,-0.845 (inactive),0.987,-0.857,-0.684 (inactive),-0.575,0.0749 (inactive),-1.83 (inactive),0.153 (inactive),0.663 (inactive),0.541 (inactive),0.998 (inactive),0.524 (inactive),-1.01,0.197
CCOC(=O)[C@H](Cc1ccccc1)NC(=O)CCC1CC(OC(=O)NCCc2ccc(F)cc2)CC2(CCCC(COC(=O)NCc3ccccc3)O2)O1 (stereo not given in full),0.199,-0.765,-0.12,0.399,-0.816,0.968,0.509 (inactive),-0.191,-0.266,0.56 (inactive),0.567,-0.298 (inactive),0.159 (inactive),-0.447 (inactive),0.013 (inactive),0.694 (inactive),0.321 (inactive),-0.158 (inactive),-0.0066,-0.0525
CCOC(=O)NN=C1C[C@@H](O)[C@@H](O)[C@@H]2[C@@H]3C(=O)N([C@@H](C)c4ccccc4)C(=O)[C@@H]3CC[C@H]12,-0.0339,-0.584,-0.102,0.136,-0.177,-0.39,0.29 (inactive),0.104,-0.476,-0.193 (inactive),0.384,0.448 (inactive),-0.495 (inactive),-0.309 (inactive),0.0942 (inactive),-0.362 (inactive),-0.212 (inactive),-0.102 (inactive),0.331,-0.0076
CCC=CCCC(OC(=O)c1ccc(Br)cc1)C1=CCCCC1=O (stereo not given),-0.211,-0.648,-0.805,-3.68,-3.51,-1.12,-0.711 (inactive),-0.449,-1.97,0.863 (inactive),-0.0791,-2.43 (inactive),-1.06 (inactive),-1.38 (inactive),0.119 (inactive),-0.791 (inactive),0.181 (inactive),0.0322 (inactive),-0.88,-0.291
O=c1n(Cc2cc3c(cc2Cl)OCO3)c(=O)n2n1CC[C@@H]1C(=NOC[C@@H](O)COCc3ccco3)[C@H]3O[C@H]3[C@@H](O)[C@@H]12,-0.158,-0.322,0.105,0.0423,-0.552,-0.611,-1.6 (inactive),0.0236,-0.211,-0.127 (inactive),-0.0975,0.919 (inactive),-0.316 (inactive),0.634 (inactive),0.471 (inactive),0.716 (inactive),-0.133 (inactive),-0.527 (inactive),-0.614,-0.0252
COc1cccc([C@H]2Oc3ccc(OC)cc3C(=NOC[C@@H](O)[C@H]3O[C@@H]4OC(C)(C)O[C@@H]4[C@H]3O)[C@@H]2O)c1,-0.0077,0.568,-1.49,-0.174,-0.684,-1.27,-0.751 (inactive),-0.578,0.49,-0.794 (inactive),-0.791,-6.98 (inactive),-1.21 (inactive),0.474 (inactive),0.56 (inactive),-0.0039 (inactive),-0.218 (inactive),0.0308 (inactive),-0.687,0.0865
